This passage reports outcome results from PubChem BioAssay AID489025 (Southern Research Specialized Biocontainment Screening …, 2010).

About 790 (34%) of roughly 2,300 compounds were called active. The rule behind the calls is not given here. This is one part of the list. Results with a measured potency or affinity are listed apart.

This test is described as follows: THP-1 cell cytotoxicity, dose response, cytotoxicity control for non-replicating M. tuberculosis project (AID 489025). The note with it: THP-1 cell viability; series mostly up to 40 µM.
On to `O=C(COC(=O)c1ccc(Br)o1)NCCCc1ccccc1`, for which the result was inactive.
Turning to `COC(=O)CCSCc1cn2cc(Cl)ccc2n1`, the outcome was inactive.
Consider `CCC1CCc2sc(C(=O)NNC(=O)c3ccncc3)cc2C1` (centres undefined), for which the outcome was inactive.
For `Cc1ccc(NCCC(=O)c2cccs2)cc1C`, the compound was classed as inactive.
Then `COc1ccc(N=N/C(=C\O)C(=O)c2cccs2)cc1`, with “inactive”.
As to `Sc1oc(-c2ccccc2)cc1C=Nc1ccccc1`, the result was inactive.
With `CCOC(=O)COc1ccc(C2CC(C)=NN2c2ccccc2)cc1` (centres undefined), the outcome was inactive.
In the case of `COc1ccc(C2=NOC(COC(=O)c3ccc4ccccc4n3)C2)cc1` (centres undefined), the outcome was inactive.
Next, `CCCCOc1ccc(NC(=O)CN2CCN(Cc3ccccc3)CC2)cc1`: “inactive”; `O=C(COC(=O)C1CC2C=CC1C2)Nc1ccccc1` (centres undefined): “inactive”; `Cc1cc(C)n2[nH]c(=O)c(N=Nc3cccc(C(F)(F)F)c3)c2n1`: “inactive”.
Next, `CCOC(=O)/C=C1\Nc2ccccc2OC1=O`: “inactive”; `Clc1ccc(OCCCCN2CCc3ccccc3C2)cc1`: “inactive”; `Cn1c(SCCOc2cccc(Cl)c2)nnc1-c1ccncc1`: “inactive”.
Regarding `O=C(COC(=O)CCc1c[nH]c2ccccc12)Nc1cc([N+](=O)[O-])ccc1Cl`, the compound was called inactive.
With `O=C(CCCSc1nc2ccccc2s1)NCc1ccco1`, the result was inactive.
For `c1ccc(Cn2c(SCCN3CCOCC3)nnc2-c2cccnc2)cc1`, the compound was classed as inactive.
With `COc1ccc(CN=C2NN=C(c3ccc(Cl)cc3)CS2)cc1`, the result was inactive.
As for `O=C(O)CCCCCN1C(=O)CSC1=S`, the result was inactive.
Consider `O=C(O)c1ccc(CN2C(=O)CSC2=S)cc1`, for which the outcome was inactive.
For the compound `CCOc1ccc(OCC(=O)Nc2nccs2)cc1`, the compound was classed as inactive.
Next, `CCOc1ccc2ccccc2c1/C=N/NC(=O)c1ccncc1`: “inactive”; `COc1ccc(NC(=O)Nc2ccc(O)c3ccccc23)cc1`: “inactive”; `O=C(CCSc1ccc(Cl)cc1)Nc1cccnc1`: “inactive”.
Consider `COc1ccc(C(=O)OCn2nnc3ccccc3c2=O)cc1`, for which the outcome was inactive.
Then `Cc1ccc(C(=O)N/N=C/c2cccc3ccccc23)cn1`, with “inactive”; and `CCOC(=O)C1CCN(CCCSc2ccc(Cl)cc2)CC1`, with “inactive”; and `C/C(=N\NC(=O)c1cccc(Cl)c1)C1C(=O)c2ccccc2C1=O`, with “inactive”.
Turning to `C/C(=N/NC(=O)c1cccc(C)c1)c1c(O)cc(C)oc1=O`, the compound was called inactive.
Turning to `O=C(CCc1ccccc1)NC1C2CC3CC(C2)CC1C3` (centres undefined), the result was inactive.
Regarding `C/C(=N\NC(=O)c1ccncc1)c1cc2ccccc2oc1=O`, the compound was classed as inactive.
Regarding `Cc1ccccc1C(=O)NN1CC(C(=O)OCc2ccc(Cl)c(Cl)c2)CC1=O` (centres undefined), the result was inactive.
For the compound `CSc1ccccc1C(=O)NCc1ccc(S(N)(=O)=O)cc1`, the call was inactive.
`O=C(COc1ccc(Cl)cc1)OCC(=O)N1CCCc2ccccc21`: the compound was classed as inactive.
As to `O=C(Nc1cccnc1)c1cc(Cl)ccc1Cl`, the compound was classed as inactive.
For the compound `CNC(=O)c1[nH]cnc1C(=O)Nc1ccc(Cl)cc1`, the result was inactive.
Next, `CN1/C(=C\C(=O)COC(=O)C2COc3ccccc3O2)C(C)(C)c2ccccc21` (centres undefined): “inactive”; `CN1/C(=C\C(=O)COC(=O)c2ccc([N+](=O)[O-])o2)C(C)(C)c2ccccc21`: “inactive”.
On to `O=C(OCC(=O)C12CC3CC(CC(C3)C1)C2)c1ccccn1`, for which the compound was classed as inactive.
Then `O=C(OCc1ccc(Cl)c(Cl)c1)c1ccccn1`, with “inactive”; and `O=C(Oc1cccnc1)c1ccc(Cl)c(Cl)c1`, with “inactive”.
Then `NNC(=O)CNC(=O)C12CC3CC(CC(C3)C1)C2`, with “inactive”.
Consider `CC(C)c1ccc(OCC(=O)NNC(=O)c2cnccn2)cc1`, for which the result was inactive.
For `O=C(NCc1ccc(F)cc1)c1cnccn1`, the outcome was inactive.
Regarding `Nc1c(C(=O)NC2CCCCC2)nsc1C(=O)OCC(=O)NC1CCCCC1`, the result was inactive.
In the case of `COC(=O)COc1ccc(S(=O)(=O)NCc2ccc3c(c2)OCO3)cc1`, the compound was called inactive.
Take `COC(=O)CCCC(=O)N1CCCC(C(=O)c2ccc(-c3ccccc3)cc2)C1` (centres undefined): the result was inactive.
As for `N#Cc1ccc(CSc2nnc(-c3cccnc3)o2)cc1`, the compound was classed as inactive.
Take `O=C(COC(=O)CCC(=O)c1ccc(F)cc1)Nc1ccccc1`: the compound was called inactive.
